This is an account of results in ChEMBL document CHEMBL1961873, “Compounds: GSK PKIS; Assays: Nanosyn kinase panel” (2012).

In general, inhibition refers to the drop in the measured response relative to a control, in per cent.

Values joined by “and” are separate entries in the source; they are usually repeats but may differ in a detail not shown here. Equal values may be shown once.

In assay [1] the target is 5'-AMP-activated protein kinase catalytic subunit alpha-2 (Homo sapiens) (UniProt P54646). As to conditions: at 1 µM.
The target of assay [2] is T1, NUAK family SNF1-like kinase 1 (Homo sapiens) (UniProt O60285).
T1 sequence (whole entry): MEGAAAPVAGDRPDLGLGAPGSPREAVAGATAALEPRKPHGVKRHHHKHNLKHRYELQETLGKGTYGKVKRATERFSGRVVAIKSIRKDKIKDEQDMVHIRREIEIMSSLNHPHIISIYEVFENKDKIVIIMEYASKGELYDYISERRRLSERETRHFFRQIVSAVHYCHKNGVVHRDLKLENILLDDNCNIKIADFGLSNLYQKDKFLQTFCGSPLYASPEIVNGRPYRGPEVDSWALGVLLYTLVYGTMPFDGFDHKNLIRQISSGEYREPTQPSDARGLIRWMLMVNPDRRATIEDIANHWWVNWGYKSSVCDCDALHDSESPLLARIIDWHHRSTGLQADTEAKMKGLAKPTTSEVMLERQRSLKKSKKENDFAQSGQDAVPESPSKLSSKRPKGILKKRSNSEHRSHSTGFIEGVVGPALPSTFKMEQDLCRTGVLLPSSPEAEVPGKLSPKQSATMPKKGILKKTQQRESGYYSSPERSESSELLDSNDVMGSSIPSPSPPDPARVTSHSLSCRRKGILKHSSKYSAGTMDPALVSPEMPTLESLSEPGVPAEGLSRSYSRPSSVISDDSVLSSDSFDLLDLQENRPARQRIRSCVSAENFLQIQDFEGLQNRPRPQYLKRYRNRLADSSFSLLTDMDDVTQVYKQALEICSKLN
The note with it: at 0.1 µM.

The target of assay [3] is T1, NUAK family SNF1-like kinase 1 (Homo sapiens). As to conditions: at 1 µM.
Assay [4] concerns the target T2, Serine/threonine-protein kinase BRSK1 (Homo sapiens) (UniProt Q8TDC3).
T2 sequence (whole entry): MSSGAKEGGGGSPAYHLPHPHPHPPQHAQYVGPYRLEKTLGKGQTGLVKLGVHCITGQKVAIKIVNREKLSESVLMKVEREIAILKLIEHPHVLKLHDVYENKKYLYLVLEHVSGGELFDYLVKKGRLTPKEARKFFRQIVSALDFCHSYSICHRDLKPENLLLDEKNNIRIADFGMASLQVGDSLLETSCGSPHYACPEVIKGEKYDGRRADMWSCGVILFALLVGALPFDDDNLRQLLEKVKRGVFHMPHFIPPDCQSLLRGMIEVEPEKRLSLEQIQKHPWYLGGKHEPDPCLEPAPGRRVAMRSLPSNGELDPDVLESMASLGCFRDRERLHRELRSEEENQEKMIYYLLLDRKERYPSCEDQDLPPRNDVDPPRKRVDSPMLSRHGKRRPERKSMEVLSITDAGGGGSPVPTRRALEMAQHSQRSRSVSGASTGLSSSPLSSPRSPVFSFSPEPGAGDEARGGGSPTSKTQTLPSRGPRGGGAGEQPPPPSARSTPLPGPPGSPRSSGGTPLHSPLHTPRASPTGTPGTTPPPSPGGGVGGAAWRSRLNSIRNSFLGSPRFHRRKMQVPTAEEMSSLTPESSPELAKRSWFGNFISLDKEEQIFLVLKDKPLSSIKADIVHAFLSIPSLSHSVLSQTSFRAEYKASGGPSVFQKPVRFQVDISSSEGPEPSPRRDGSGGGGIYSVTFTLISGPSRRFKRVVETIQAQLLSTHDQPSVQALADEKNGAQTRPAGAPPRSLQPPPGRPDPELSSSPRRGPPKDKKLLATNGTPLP
The note with it: at 0.1 µM.

For assay [5], the target named is T2, Serine/threonine-protein kinase BRSK1 (Homo sapiens). As to conditions: at 1 µM.
Assay [6] has as its target T3, Serine/threonine-protein kinase BRSK2 (Homo sapiens) (UniProt Q8IWQ3).
T3 sequence (whole entry): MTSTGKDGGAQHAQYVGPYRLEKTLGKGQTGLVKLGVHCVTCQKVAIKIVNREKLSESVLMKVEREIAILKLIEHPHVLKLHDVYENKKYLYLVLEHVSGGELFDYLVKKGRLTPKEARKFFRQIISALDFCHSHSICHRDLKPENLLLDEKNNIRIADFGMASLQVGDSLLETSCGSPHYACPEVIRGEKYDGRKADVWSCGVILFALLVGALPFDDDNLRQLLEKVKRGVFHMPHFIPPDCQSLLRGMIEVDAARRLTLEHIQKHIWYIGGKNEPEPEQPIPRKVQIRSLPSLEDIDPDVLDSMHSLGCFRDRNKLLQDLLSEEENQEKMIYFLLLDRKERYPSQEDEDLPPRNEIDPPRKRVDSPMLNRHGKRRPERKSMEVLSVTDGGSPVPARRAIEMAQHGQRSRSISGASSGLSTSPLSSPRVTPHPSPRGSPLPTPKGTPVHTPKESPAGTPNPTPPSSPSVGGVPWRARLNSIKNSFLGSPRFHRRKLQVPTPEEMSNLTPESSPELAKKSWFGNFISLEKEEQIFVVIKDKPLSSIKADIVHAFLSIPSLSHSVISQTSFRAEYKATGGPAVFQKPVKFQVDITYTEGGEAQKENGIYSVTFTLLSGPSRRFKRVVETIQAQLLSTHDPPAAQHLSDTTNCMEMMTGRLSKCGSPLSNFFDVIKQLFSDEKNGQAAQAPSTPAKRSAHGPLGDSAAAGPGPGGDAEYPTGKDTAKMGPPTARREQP
The note with it: at 0.1 µM.

Assay [7] has as its target T3, Serine/threonine-protein kinase BRSK2 (Homo sapiens). The note with it: at 1 µM.
Assay [8] addresses Calcium/calmodulin-dependent protein kinase type 1D (Homo sapiens) (UniProt Q8IU85). As to conditions: at 0.1 µM.
Assay [9] has the same target. The note with it: at 1 µM.
Assay [10] has as its target Calcium/calmodulin-dependent protein kinase type II subunit alpha (Homo sapiens) (UniProt Q9UQM7). The note with it: at 0.1 µM.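 Also: reported values are averages (mean inhibition of CAMK2A).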

Chain of 5'-AMP-activated protein kinase catalytic subunit alpha-2 (Homo sapiens) (P54646 whole entry, looked up): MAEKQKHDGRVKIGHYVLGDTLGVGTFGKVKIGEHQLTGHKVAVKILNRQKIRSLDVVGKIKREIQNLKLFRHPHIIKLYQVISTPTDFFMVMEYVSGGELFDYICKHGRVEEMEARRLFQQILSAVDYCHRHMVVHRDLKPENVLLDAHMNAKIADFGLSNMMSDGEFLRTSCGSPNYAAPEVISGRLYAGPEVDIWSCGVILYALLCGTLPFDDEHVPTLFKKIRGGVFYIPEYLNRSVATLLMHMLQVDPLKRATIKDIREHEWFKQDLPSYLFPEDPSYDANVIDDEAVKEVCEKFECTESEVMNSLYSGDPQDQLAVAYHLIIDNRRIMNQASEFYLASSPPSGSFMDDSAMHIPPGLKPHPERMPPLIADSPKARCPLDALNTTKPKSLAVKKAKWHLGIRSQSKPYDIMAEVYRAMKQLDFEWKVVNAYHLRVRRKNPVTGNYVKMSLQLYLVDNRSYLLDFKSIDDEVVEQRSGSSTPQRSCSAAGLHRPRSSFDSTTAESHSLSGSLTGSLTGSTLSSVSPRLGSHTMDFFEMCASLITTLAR
Chain of Calcium/calmodulin-dependent protein kinase type II subunit alpha (Homo sapiens) (Q9UQM7 whole entry): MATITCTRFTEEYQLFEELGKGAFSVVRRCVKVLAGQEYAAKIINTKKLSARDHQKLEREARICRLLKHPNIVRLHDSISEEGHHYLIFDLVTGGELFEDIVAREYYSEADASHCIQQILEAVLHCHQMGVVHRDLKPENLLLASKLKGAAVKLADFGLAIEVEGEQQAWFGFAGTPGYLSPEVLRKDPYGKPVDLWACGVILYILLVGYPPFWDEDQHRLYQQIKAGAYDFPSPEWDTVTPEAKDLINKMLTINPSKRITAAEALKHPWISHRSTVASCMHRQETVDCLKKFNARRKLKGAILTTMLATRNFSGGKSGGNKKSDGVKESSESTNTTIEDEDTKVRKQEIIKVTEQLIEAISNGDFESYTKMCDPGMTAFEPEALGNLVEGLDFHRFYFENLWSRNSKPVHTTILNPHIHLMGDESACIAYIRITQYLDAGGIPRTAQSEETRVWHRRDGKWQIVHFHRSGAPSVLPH
Chain of Calcium/calmodulin-dependent protein kinase type 1D (Homo sapiens) (Q8IU85 whole entry, looked up): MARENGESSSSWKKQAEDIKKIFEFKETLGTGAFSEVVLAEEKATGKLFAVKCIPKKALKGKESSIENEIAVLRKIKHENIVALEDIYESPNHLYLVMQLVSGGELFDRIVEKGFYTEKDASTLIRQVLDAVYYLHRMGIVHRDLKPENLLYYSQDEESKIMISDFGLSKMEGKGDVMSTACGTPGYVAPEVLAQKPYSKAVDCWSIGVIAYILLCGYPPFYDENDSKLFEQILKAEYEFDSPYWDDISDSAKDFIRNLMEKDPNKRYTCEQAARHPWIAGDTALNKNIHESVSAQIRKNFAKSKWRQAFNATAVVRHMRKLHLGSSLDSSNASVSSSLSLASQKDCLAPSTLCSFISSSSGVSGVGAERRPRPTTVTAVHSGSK

Take `COc1ccc(-c2nn3ncccc3c2-c2ccnc(Nc3ccc(F)c(F)c3)n2)cc1`: the inhibition amounted to 6.49% in assay [1]; 3.92% in assay [2]; 5.51% in assay [3]; 3.95% in [4]; 7.79% in assay [5]; 5.66% in [6]. The inhibition is 7.14% in [7], -0.12% in assay [8], 1.91% in assay [9] and 3.21% in assay [10].

As to `Cn1c(-c2nonc2N)nc2cnccc21`, the inhibition stood at 4.41% in [1]; 0.78% in [2]; 4.88% in assay [3]; 2.34% in assay [4]; 5.84% in assay [5]; 3.19% in [6]. The inhibition in [7] stood at 6.4%; in assay [8], 0.12%; in assay [9], 0.97%; in assay [10] it was 3.13%.

In the case of `CCn1c(-c2nonc2N)nc2cncc(C(=O)NCCNC)c21`, the inhibition in [1] was 4.46%; in assay [2] it was -0.78%; in assay [3], 2.03%; in [4], 0.66%; in [5], 6.23%; in [6], 2.51%. Further, the inhibition in [7] was 9.29%; in [8], -0.23%; in assay [9], 0.83%; in assay [10] it was 2.44%.

In the case of `COc1cccc(Nc2nccc(-c3cnn4ncccc34)n2)c1`, the inhibition in assay [1] worked out at 7.99%; in assay [2], 52.8%; in [3] it was 71%; in [4] it was 0.63%; in assay [5] it was 6.67%; in [6], 0.75%. The inhibition in assay [7] is 10.4%; in assay [8] it was -0.48%; in assay [9], 4.71%; in assay [10], 4.77%.

With `OCCCNc1nccc(-c2c(-c3ccc(F)cc3)nn3cc(C(F)(F)F)ccc23)n1`, the inhibition in assay [1] amounted to 3.17%; in assay [2] it was 0.07%; in [3], 3.25%; in assay [4], 1.56%; in assay [5] it was 3.4%; in [6] it was 1.44%. Further, the inhibition in [7] is 3.37%; in assay [8], -0.48%; in [9], 3.05%; in [10], 2.38%.

Take `COc1ccc2ncn(-c3cc(O[C@H](C)c4ccccc4C(F)(F)F)c(C(N)=O)s3)c2c1`: the inhibition in assay [1] came out at 2.72%; in assay [2], 5.12%; in [3], 43.5%; in assay [4] it was 2.49%; in [5], 25.8%; in [6], 6.06%. The inhibition in assay [7] is 36.5%; in assay [8] it was 0.14%; in assay [9], 1.96%; in [10], -1.63%.

Regarding `CC1=C(C(=O)Nc2ccc3[nH]nc(C)c3c2)C(c2ccc(C(F)(F)F)cc2)CC(=O)N1` (stereo not given), the inhibition in assay [1] stood at 7.41%; in assay [2] it was 6.8%; in assay [3], 31.1%; in assay [4], 4.32%; in assay [5], 21.3%; in assay [6] it was 6.42%. The inhibition in [7] was 32.6%; in assay [8] it was 0.54%; in assay [9], 2.58%; in assay [10], 1.45%.

For the molecule `Nc1nccc(-c2c(-c3ccc(F)cc3)ncn2C2CCNCC2)n1`, the inhibition in [1] is -2.2% and 1.34%; in assay [2] it was 3.5% and 3.71%; in [3] it was 8.02% and 2.99%; in assay [4] it was 1.03% and 0.08%; in [5], 5.8% and 0.48%; in [6] it was 1.95% and 0.03%. Also, the inhibition in assay [7] is 7.44% and 0.24%; in assay [8], -0.73% and -0.33%; in [9], 0.76% and -0.11%; in assay [10], -5.11% and -1.58%.

Take `c1ccc(-c2n[nH]cc2-c2ccnc(-c3ccc(OCCn4ccnc4)cc3)c2)nc1`: the inhibition in assay [1] was 1.29%; in assay [2] it was -0.74%; in assay [3], 7.14%; in assay [4], 0.8%; in assay [5], 1.98%; in [6], 0.62%. The inhibition in assay [7] is 4.44%; in assay [8], -0.08%; in assay [9] it was 0.91%; in assay [10], -3.32%.

As for `CNC(=O)c1sc(-n2cnc3cc(OC)c(OC)cc32)cc1OCc1ccccc1C(F)(F)F`, the inhibition in assay [1] is -1.59%; in [2] it was 0.7%; in assay [3] it was 6.22%; in assay [4], 0.35%; in assay [5] it was 4.45%; in assay [6], 4.29%. Further, the inhibition was 4.88% in [7], 0.71% in assay [8], -0.22% in assay [9] and 2.98% in [10].

With `CN(c1ccc(NC(=O)NCCN2CCOCC2)cc1)c1ccnc(Nc2ccc(CS(C)(=O)=O)cc2)n1`, the inhibition in assay [1] is 4.4%; in [2] it was 8.2%; in [3], 41.6%; in assay [4] it was -2.24%; in assay [5], 4.74%; in assay [6] it was 2.43%. Further, the inhibition is 5.48% in assay [7], -0.41% in [8], 0.15% in assay [9] and 1.72% in assay [10].

Consider `CC1(C)CC(n2cnc(-c3ccc(F)cc3)c2-c2ccnc(N)n2)CC(C)(C)N1`, for which the inhibition came to 0.53% in [1]; 0.87% in [2]; 1.37% in [3]; 1.5% in assay [4]; 4.7% in assay [5]; 1.41% in assay [6]. Also, the inhibition in assay [7] was 5.87%; in [8] it was -0.53%; in assay [9] it was 2.41%; in assay [10] it was -2.87%.

With `CNC(=O)c1ncccc1Nc1nc(Nc2cc3c(cc2OC)CCCN3C(=O)CN(C)C)nc2[nH]ccc12`, the inhibition in assay [1] came to 8.1%; in assay [2], 5.36%; in [3], 8.33%; in assay [4], 3.14%; in assay [5], 4.58%; in [6], 3.37%. Moreover, the inhibition in assay [7] was 4.64%; in assay [8], 1.94%; in assay [9] it was 12.9%; in [10], 4.09%.

As for `Cc1c2ccc(N(C)c3ccnc(Nc4cccc(S(N)(=O)=O)c4)n3)cc2nn1C`, the inhibition in assay [1] was determined as 5.34%; in assay [2], 10.9%; in [3] it was 46.2%; in assay [4], 3.47%; in [5], 3.4%; in assay [6] it was 1.95%. For the same molecule, the inhibition was 2.47% in [7], 0.58% in [8], 2.6% in [9] and 3.49% in assay [10].

With `COc1cc(N2CCN(C(C)C)CC2)ccc1Nc1nc(Nc2cccc3ncccc23)c2cc[nH]c2n1`, the inhibition in assay [1] was 0.77%; in assay [2], 13.2%; in assay [3], 47.5%; in assay [4], -0.07%; in assay [5], 0.86%; in assay [6], -0.35%. Besides, the inhibition in assay [7] is -0.59%; in [8], 1.82%; in [9], 17.8%; in [10] it was -2.58%.
